Among the data in PubChem BioAssay (NCATS) are outcome, Potency and activity change, negative = inhibition values, retold here.

Records with an inconclusive call do not appear. Activity calls are given as the source filed them. Unless noted, calls follow the shape of the dose curve; as a rule, active = well fitted curve in the direction sought with a large enough effect in the repeat runs; inconclusive = weak or mixed curves; inactive = no such curve, though single readings can be large; an effect the other way counts as inactive or inconclusive.

The nature of assay [1]: A High-Content qHTS Against Drug Library for the Identification of Small Molecules that Inhibit DYT1 Early Onset Primary Dystonia-Associated Cell Pathology (AID 1645839; calls by dose curve). An outline of the steps: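 Cells were seeded and left for 24 h, then dosed with compound alongside tetracycline induction of mutant EGFP-TorsinA. They were incubated for 48 h, fixed in 4% paraformaldehyde, permeabilized and imaged for mislocalization (%pathology) and cell count.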

The target of assay [2] is Cytochrome P450 2D6 (Homo sapiens) (UniProt P10635). Put plainly: Cytochrome P450 family 2 subfamily D member 6 (CYP2D6) small molecule antagonists: luciferase biochemical (cell-free) qHTS assay (AID 1645840). Also: nearly all actives have a fitted effect of over 55% in size. Also: potency is read from the fitted curve at half-maximal effect. As to activity change, negative = inhibition: % is scaled to controls: 0 for no effect and ±100 for the full control effect. An outline of the steps: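 P450-Glo CYP2D6 system: proluciferin substrate converted by enzyme to luciferin, read by luminescence proportional to activity. Enzyme-substrate mix with compound 10 min at room temperature, then NADPH regeneration 1 h before detection reagent.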
Sequence of Cytochrome P450 2D6 (Homo sapiens) (P10635 whole entry, looked up): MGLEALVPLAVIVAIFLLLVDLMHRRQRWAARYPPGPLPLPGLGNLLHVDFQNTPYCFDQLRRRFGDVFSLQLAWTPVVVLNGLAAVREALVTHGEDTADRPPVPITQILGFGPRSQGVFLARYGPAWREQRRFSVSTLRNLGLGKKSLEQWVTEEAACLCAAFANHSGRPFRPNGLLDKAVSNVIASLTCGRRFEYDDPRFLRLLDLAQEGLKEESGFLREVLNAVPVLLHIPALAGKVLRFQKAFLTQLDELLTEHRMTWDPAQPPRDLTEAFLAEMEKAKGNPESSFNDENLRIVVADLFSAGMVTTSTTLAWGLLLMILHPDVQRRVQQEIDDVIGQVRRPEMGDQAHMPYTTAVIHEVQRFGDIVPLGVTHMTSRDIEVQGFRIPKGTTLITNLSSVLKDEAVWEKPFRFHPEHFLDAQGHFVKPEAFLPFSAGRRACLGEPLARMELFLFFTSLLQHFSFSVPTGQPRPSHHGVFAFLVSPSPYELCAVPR
Background: qHTS replaces the single test concentration by a dilution series.

The target in assay [3] is Cytochrome P450 2C9 (Homo sapiens) (UniProt P11712). Put plainly: Cytochrome P450 family 2 subfamily C member 9 (CYP2C9) small molecule antagonists: luciferase biochemical (cell-free) qHTS assay (AID 1645842). Also: nearly all actives have a fitted effect of over 55% in size. Also: potency is read from the fitted curve at half-maximal effect. As to activity change, negative = inhibition: % is scaled to controls: 0 for no effect and ±100 for the full control effect. A digest of the protocol: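 P450-Glo CYP2C9 system: proluciferin substrate with enzyme in mix containing 0.4% BSA, 10 min at room temperature, then NADPH regeneration solution added and incubated 1 h at 37C. Detection reagent stopped reaction; luminescence read after 20 min as RLU.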
Sequence of Cytochrome P450 2C9 (Homo sapiens) (P11712 whole entry, looked up): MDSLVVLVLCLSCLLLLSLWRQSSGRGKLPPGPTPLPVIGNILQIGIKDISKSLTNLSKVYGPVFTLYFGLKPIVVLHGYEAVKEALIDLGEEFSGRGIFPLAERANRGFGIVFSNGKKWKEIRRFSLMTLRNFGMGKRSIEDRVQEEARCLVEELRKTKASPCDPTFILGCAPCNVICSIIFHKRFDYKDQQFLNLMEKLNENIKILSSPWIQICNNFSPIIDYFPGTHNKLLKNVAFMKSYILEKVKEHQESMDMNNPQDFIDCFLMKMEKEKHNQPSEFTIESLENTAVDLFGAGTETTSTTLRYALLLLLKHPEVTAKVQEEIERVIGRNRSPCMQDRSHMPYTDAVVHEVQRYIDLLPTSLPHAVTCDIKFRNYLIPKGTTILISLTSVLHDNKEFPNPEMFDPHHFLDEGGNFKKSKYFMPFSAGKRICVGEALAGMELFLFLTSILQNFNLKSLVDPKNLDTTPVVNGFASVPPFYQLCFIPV

A short description of assay [4]: Primary qHTS for inhibitors of nuclear receptor binding SET domain protein 2 (NSD2) in an isogenic RCH-ACV NSD2 p.E1099K mutant (9B) (AID 1645876; active = well fitted curve in the direction sought with a large enough effect; an effect the other way counts as inactive or inconclusive; also: nearly all actives have a fitted effect of over 70% in size; also: potency is read from the fitted curve at half-maximal effect).
Assay [5] is described as follows: Primary qHTS for inhibitors of nuclear receptor binding SET domain protein 2 (NSD2) in an RCH-ACV wild type WT cells (2C) (AID 1645877; active = well fitted curve in the direction sought with a large enough effect; an effect the other way counts as inactive or inconclusive; also: nearly all actives have a fitted effect of over 70% in size; also: potency is read from the fitted curve at half-maximal effect).
The nature of assay [6]: Cytotoxicity counterscreen for inhibitors of SARS-CoV-2 cell entry (AID 1645845; calls by dose curve; also: nearly all actives have a fitted effect of over 50% in size; also: potency is read from the fitted curve at half-maximal effect). A digest of the protocol: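 Counterscreen run in the same HEK293-ACE2 line as the pseudotyped-particle entry assay, without particles. Viability after 48 h at 37 C was read as ATP luminescence, scaled between cell-containing and cell-free wells.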
A general note: Counterscreens check selectivity or assay interference.

Assay [7] in a line: Primary qHTS to identify inhibitors of SARS-CoV-2 cell entry (AID 1645846; calls by dose curve; also: nearly all actives have a fitted effect of over 45% in size). To be noted: activity change, negative = inhibition: at 57.1 µM (top of the series) unless noted. An outline of the steps: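 HEK293 cells stably expressing human ACE2, pre-treated 1 h with compound, then infected with MLV particles pseudotyped with Wuhan-Hu-1 spike (C-terminal 19-aa truncation). Luciferase luminescence after 48 h at 37 °C, normalised to spike PP and bald PP.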

The nature of assay [8]: Confirmatory qHTS to identify inhibitors of SARS-CoV-2 cell entry (AID 1645844; calls by dose curve; also: potency is read from the fitted curve at half-maximal effect; nearly all actives have a fitted effect of over 45% in size). An outline of the steps: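 HEK293-ACE2, overnight seeding; cpd 1 h, 37C/5% CO2; + SARS-CoV-2-S MLV PP (Wuhan-Hu-1, ΔC19); 48 h; Bright-Glo luminescence. Data normalised to S PP and bald PP wells.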

Turning to `ClCc1cccc(Cl)c1`, in assay [1], the outcome was inactive. Moreover, the Potency in assay [2] is 20.4 µM (active). Besides, the Potency entry in assay [3], in assay [4] and in assay [5] was “inactive” throughout.

`CCC1(c2ccccc2)CCC(=O)NC1=O` (centres undefined): the Potency entry in assay [2], in assay [4] and in assay [5] was “inactive” throughout.

In the case of `CCC(=O)OC1(c2ccccc2)CCN(C)CC1`, the outcome in assay [1] was inactive. Also, the Potency in assay [2] was 37.5 µM (active). Further, the Potency result in assay [3], in assay [4] and in assay [5] was “inactive” in each case.

In the case of `Cc1cccc(Cc2cnc[nH]2)c1C`, the result in assay [1] was inactive. The Potency in assay [2] was 0.871 µM (active); in assay [3], 0.123 µM (active). In addition, the Potency result in assay [6] was “inactive”. Moreover, the activity change, negative = inhibition in assay [7] was -1.14%.

As for `COP(=O)(OC)OC=C(Cl)Cl`, the molecule was classed as inactive in assay [1]. Also, the Potency result in assay [2], in assay [3], in assay [6], in assay [4] and in assay [5] was “inactive” in each case. Further, the activity change, negative = inhibition in assay [7] is -2.57%.

For `CCN(CC)C(C)C(=O)c1ccccc1` (centres undefined), in assay [1], the molecule was called inactive. Further, the Potency result in assay [2], in assay [3], in assay [4] and in assay [5] was “inactive” each time.

`O=C(N[C@H]1N=C(c2ccccc2F)c2cccc3c2N(CC3)C1=O)c1cc2ccccc2[nH]1`: in assay [1], the outcome was inactive. In addition, the Potency result in assay [2] was “inactive”. For the same molecule, in assay [3], the Potency is 6.92 µM (active). Moreover, the activity change, negative = inhibition in assay [7] was -28.2%.

In the case of `CCOC(C(=O)OCCN(C)C)(c1ccccc1)c1ccccc1`, in assay [1], the molecule was called inactive. For the same molecule, the Potency in assay [2] is 1.38 µM (active); in assay [3] it was 3.09 µM (active). Moreover, the Potency entry in assay [4] and in assay [5] was “inactive” in each case.

On to `CN(C)C(=S)SSC(=S)N(C)C`, for which the Potency was 3.47 µM (active) in assay [3] and 1.58 µM (active) in assay [6].

Take `Cc1ccc(N=CN(C)C=Nc2ccc(C)cc2C)c(C)c1`: the call in assay [1] was inactive. Further, the Potency entry in assay [3], in assay [6], in assay [4] and in assay [5] was “inactive” each time. The activity change, negative = inhibition in assay [7] was -12.8%.

On to `CCCCC1C(=O)NC(=O)N(C2CCCCC2)C1=O` (centres undefined), for which the result in assay [1] was inactive. Further, the Potency result in assay [2], in assay [6] and in assay [7] was “inactive” each time. Further, in assay [3], the Potency is 26.8 µM (active).

Take `CN(C)CCc1c[nH]c2ccc(O)cc12`: the call in assay [1] was inactive. Also, the Potency in assay [2] is 31 µM (active). Further, the Potency result in assay [3], in assay [4] and in assay [5] was “inactive” in each case.

On to `C[N+]1(CCC(C(N)=O)(c2ccccc2)c2ccccc2)CCCCC1`, for which the call in assay [1] was inactive. For the same molecule, in assay [2], the Potency was 15.5 µM (active). In addition, the Potency entry in assay [3], in assay [4] and in assay [5] was “inactive” throughout.

As for `CCN(CC)Cc1nccn1-c1ccc([N+](=O)[O-])cc1C(=O)c1ccccc1Cl`, the call in assay [1] was inactive. The Potency in assay [2] was 1.95 µM (active). The Potency entry in assay [6] is “inactive”.

On to `C[C@H](CN1CCOCC1)C(C(=O)N1CCCC1)(c1ccccc1)c1ccccc1`, for which the molecule was classed as inactive in assay [1]. The Potency in assay [2] was 38.6 µM (active). The Potency result in assay [4] and in assay [5] was “inactive” each time.

For `CC#C[C@]1(O)CC[C@H]2[C@@H]3C[C@H](C)C4=CC(=O)CC[C@]4(C)[C@H]3CC[C@@]21C`, the Potency in assay [3] was 17.4 µM (active); in assay [8], 27.1 µM (active); in assay [4], 23.7 µM (active); in assay [5] it was 15 µM (active). Further, in assay [6], the Potency entry was “inactive”.

Take `CCC(=O)C(CCN(C)C)(c1ccccc1)c1ccccc1`: the Potency in assay [2] is 5.49 µM (active); in assay [8], 12.1 µM (active). The Potency result in assay [6] is “inactive”. In assay [7], the activity change, negative = inhibition is -43.2%.

Turning to `O=C(CCCN1CCC(n2c(=O)[nH]c3ccccc32)CC1)c1ccc(F)cc1`, the Potency in assay [2] was 6.92 µM (active). Also, the Potency result in assay [3], in assay [6] and in assay [7] was “inactive” in each case.

Consider `CCC1(c2cccc(O)c2)CCCCN(C)C1` (centres undefined), for which the Potency in assay [2] was 13.8 µM (active). Moreover, the Potency result in assay [3], in assay [6], in assay [7], in assay [4] and in assay [5] was “inactive” each time.

Turning to `COP(=S)(OC)Oc1ccc(S(N)(=O)=O)cc1`, in assay [1], the molecule was classed as inactive. Besides, the Potency in assay [3] was 4.36 µM (active). For the same molecule, the Potency entry in assay [6], in assay [4] and in assay [5] was “inactive” in each case.

Take `CCOC(=O)C1(c2ccccc2)CCN(CCc2ccc(N)cc2)CC1`: the Potency in assay [2] is 1.74 µM (active). In addition, the Potency result in assay [6] and in assay [4] was “inactive” in each case.

For `Cc1c(Cl)c(=O)oc2cc(OP(=O)(OCCCl)OCCCl)ccc12`, the Potency in assay [2] is 1.55 µM (active); in assay [3] it was 1.23 µM (active). The Potency entry in assay [6] and in assay [7] was “inactive” in each case.

On to `CCN(Cc1ccc(Cl)nc1)/C(=C/[N+](=O)[O-])NC`, for which the molecule was called inactive in assay [1]. In addition, the Potency result in assay [2], in assay [3], in assay [4] and in assay [5] was “inactive” throughout.

For the molecule `Nc1ccccc1C(=O)OCC(O)CO` (centres undefined), the Potency result in assay [2], in assay [3], in assay [6], in assay [4] and in assay [5] was “inactive” in each case. For the same molecule, the activity change, negative = inhibition in assay [7] is -1.98%.

Turning to `Oc1ccc2[nH]cc(CCCCN3CC=C(c4ccccc4)CC3)c2c1`, the results for the Potency in assay [2], in assay [4] and in assay [5] were 0.195 µM (active), 7.5 µM (active) and 7.5 µM (active), respectively.

Take `CCCC[N+]1(C)[C@@H]2CC(OC(=O)[C@H](CO)c3ccccc3)C[C@H]1[C@@H]1O[C@@H]12` (some centres undefined): the result in assay [1] was inactive. Moreover, in assay [2], the Potency was 2.75 µM (active). For the same molecule, the Potency result in assay [3], in assay [6], in assay [4] and in assay [5] was “inactive” in each case. Besides, the activity change, negative = inhibition in assay [7] is -15.6%.

In the case of `CC(CC(C#N)(c1ccccc1)c1ccccc1)N(C)C` (centres undefined), the Potency in assay [2] is 5.61 µM (active); in assay [4] it was 17.2 µM (active). Also, the Potency result in assay [3] was “inactive”.

For the molecule `NC1(c2ccccc2)CCCCC1`, in assay [1], the molecule was classed as inactive. The Potency in assay [2] is 28 µM (active); in assay [4], 17.1 µM (active); in assay [5] it was 24.1 µM (active). Besides, the Potency entry in assay [3] was “inactive”.

`CCc1ccc(C2CCNCC2)cc1`: the call in assay [1] was inactive. The Potency in assay [2] was 0.347 µM (active). Besides, the Potency result in assay [3], in assay [4] and in assay [5] was “inactive” in each case.

Regarding `CC1Sc2c(C(=O)O)c(=O)c3cc(F)c(N4CCNCC4)cc3n21` (centres undefined), the molecule was classed as inactive in assay [1]. Moreover, the Potency result in assay [2], in assay [3], in assay [4] and in assay [5] was “inactive” throughout.

As to `Clc1ccc(C(OCCN2CCCCC2)c2ccccc2)cc1` (centres undefined), the Potency was 0.049 µM (active) in assay [2], 26.6 µM (active) in assay [4] and 26.6 µM (active) in assay [5]. Also, the Potency entry in assay [3] and in assay [6] was “inactive” in each case.
